Screening results (PubChem)
Shown are actives, neighbours in structure and some others; about 1.8% of the full set was active somewhere.
Myeloid diff 2: induction of myeloid progenitor differentiation, primary screen, cell-based, flow cytometry, MLPCN library; AID 624256, 2012; calls only at 10 µM; ER-HoxA9 myeloid progenitors, lysozyme-GFP differentiation; actives 1% (n = 360,000);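 active means normalized GFP-positive differentiation at or above the plate's own cutoff, the solvent-only control mean plus 3 SD; inconclusive means no clear call, values can overlap the other calls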;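 further: cells exposed to compound for four days before flow analysis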
Exocytosis inh: LAMP-1 surface exposure blockers, TALL-104 cells – cell-based, flow cytometry, MLPCN library, primary screen; actives 0.66% (n = 360,000); inhibition, % at 10 µM; TALL-104 LAMP-1 surface exposure; cells stimulated with thapsigargin and PMA; AID 651702, 2012;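 active means inhibition above about 55%, limit read from the data; inconclusive means no clear call, values can overlap the other calls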
GC-B act: human GC-B receptor activators, primary screen, HEK293 GC-B cells, cGMP TR-FRET, EC30 CNP. 0% at EC30 CNP, 100% saturating CNP. activation, % at 10 µM. actives 0.11% (n = 370,000). AID 1920062, 2024;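 active means activation at 10 µM reaching about 35% in either raw or pattern-adjusted values, limit read from the data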
NPR1 activator: GC-A stimulated cGMP production enhancers – HEK293 GC-A cells, cGMP TR-FRET, EC30 ANP, primary screen; actives 0.14% (n = 370,000); 0% at EC30 ANP, 100% saturating ANP; activation, % at 10 µM; Atrial natriuretic peptide receptor 1 (Homo sapiens), P16066; in the data active means activation above about 40%
Myeloid diff: inducers of myeloid progenitor differentiation, confirmation, cell-based, GFP/Mac1 flow cytometry, cherry pick 01; calls only; ER-HoxA9 myeloid progenitors, GFP/Mac1 double-positive flow; actives 2% (n = 2,300); shares compounds with Myeloid diff 2;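 active means share of green or green-and-red cells above 9 and 9% in run 1 or 4 and 3% in run 2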
GFP autofluor: counter-screen for myeloid differentiation promoters: compound fluorescence. shares compounds with Myeloid diff 2. ER-HoxA9 myeloid progenitors, no estrogen, GFP autofluorescence flow cytometry; vehicle wells 0%, positive control 100%. fluorescence response, % (concentration not given with the values). actives 7.4% (n = 2,300). AID 651707;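 active means over 5% cells positive for green fluorescent reporter, or over 2% positive for both it and APC stain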;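 further: range taken on the double positive population between DMSO and positive control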
Numbers without * were called inactive; i = inactive; u = inconclusive; x = no result shown; + = active, no number.

SMILES	Myeloid diff 2	Exocytosis inh	GC-B act	NPR1 activator	Myeloid diff	GFP autofluor
O=C(/C=C/c1cccc(F)c1)Nc1cc(S(=O)(=O)N2CCOCC2)ccc1Cl	i	-13.9	0.7	12.7	i	0.0
COc1ccc(N2C(=O)CC(NCCNc3ccc([N+](=O)[O-])cn3)C2=O)cc1 (stereo not given)	i	-0.1	-2.8	2.2	i	0.3
Cc1nn(-c2ncc(C(F)(F)F)cc2Cl)c(=O)n1-c1c(F)cccc1F	i	0.4	5.0	3.2	x	x
COCc1cn(-c2nc3ccccc3s2)nn1	i	1.5	1.4	-1.3	x	x
Cc1cc(C(=O)O)c(CCCN)s1	i	-1.3	-0.3	2.3	i	0.3
CC(=O)N1CCSc2ccc(S(=O)(=O)NCCc3ccc(Cl)cc3)cc21	i	1.6	-3.2	7.5	x	x
Cc1nn(Cc2cccc(C(=O)Nc3ccn(Cc4c(F)c(F)cc(F)c4F)n3)c2)c(C)c1[N+](=O)[O-]	i	-3.6	-6.6	2.4	x	x
CN(c1ccccc1)S(=O)(=O)c1cccc(C(=O)Nc2ccc(N3CCOCC3)cc2)c1	i	-3.7	-1.9	0.3	x	x
Cc1cc(NC2CCCCC2)nc2ccccc12	i	0.6	-4.2	-6.0	x	x
Cc1cc(N2CCN(C(c3ccnc4ccccc34)c3nnnn3-c3c(C)cccc3C)CC2)c2ccccc2n1 (stereo not given)	i	-0.3	-5.2	-4.0	i	0.0
CNC[C@@H]1OCc2cnnn2CCCC(=O)N([C@@H](C)CO)C[C@H]1C	x	x	1.7	-2.5	x	x
Cc1cccc(NC2(C(=O)O)CCCC2)c1	i	4.0	3.6	4.4	x	x
COc1ccc2nc3cc(Cl)ccc3c(C#N)c2c1	i	-0.3	1.1	1.0	x	x
CC(=O)N1CCc2c(sc(NC(=O)c3ccc([N+](=O)[O-])o3)c2C#N)C1	+	9.6	-1.2	-0.8	i	0.0
CSc1cccc(NC(=O)C(C)C)c1	i	1.4	-1.9	-1.0	x	x
COc1ccc(S(=O)(=O)N2CCN(Cc3ccc4c(c3)OCO4)CC2)cc1F	i	4.2	4.2	-0.9	x	x
CC(C)C[C@@H]1COc2cc(N3CCCC3)ccc2S(=O)(=O)N1C	x	x	1.6	2.5	x	x
COc1ccc(-c2ccc(C(=O)NCc3ccc(N4CCN(C)CC4)cc3)c3occc23)c(C)c1	+	27.3	1.7	-10.9	i	0.5
COc1cccc(-c2cnc3c(NC=O)cc(-c4ccoc4)cn23)c1	i	11.1	1.3	1.4	x	x
CCCCc1nn(-c2cc(Cl)ccc2OC)c2c1C(=O)CC(C)(C)C2	i	2.6	-10.1	-6.9	i	0.9
O=C(Oc1ccnc2cc(Cl)ccc12)N1CCOCC1	i	4.6	-10.7	-2.2	i	0.3
CCN1CCN(CCCNC(=O)CCC(=O)N2CCOc3ccccc32)CC1	i	-1.1	1.2	2.7	x	x
CCOc1ccccc1NC(=O)CCNS(=O)(=O)c1ccccc1	+	3.3	-2.3	2.2	i	0.2
Cc1ccc(S(=O)(=O)N(CC(=O)N(C)C)c2cccc([N+](=O)[O-])c2)cc1	+	0.7	2.6	0.0	i	0.0
Cc1ccc(-c2csc(NC(=O)/C=C/c3cccs3)n2)cc1C	i	22.1	2.1	11.0	i	0.3
SMILES	Myeloid diff 2	Exocytosis inh	GC-B act	NPR1 activator	Myeloid diff	GFP autofluor
CC1CC(C)CN(c2ncc3c(n2)CC(c2ccccc2)CC3=O)C1 (stereo not given)	+	0.2	2.2	8.4	i	0.0
COP(=O)(CC(=O)O)C(CC(C)C)NC(=O)OCc1ccccc1 (stereo not given)	x	x	2.1	0.9	x	x
O=C(NCCc1ccc2c(c1)OCO2)c1cc(-c2ccccc2)c(N2CCOCC2)s1	x	x	10.2	3.5	x	x
CCc1nc(OCc2ccccc2)c2sc3nc4c(cc3c2n1)COC(C)(C)C4	i	-2.0	4.4	7.3	i	0.3
Cc1ccc(O)c(NC(=O)c2cc(-c3ccccc3)on2)c1	+	-0.6	-6.2	4.2	i	0.0
CCCCn1c(N2CCCC2)nc2c1c(=O)[nH]c(=O)n2C	i	1.5	-0.5	5.7	x	x
N#Cc1ccc(Oc2cccc3cccnc23)c([N+](=O)[O-])c1	i	7.7	-9.1	-8.1	x	x
CC(=O)Nc1ccc(CC(=O)O)cc1	i	3.7	-1.5	6.1	x	x
CCCC(=O)Nc1nc2ccc(NC(=O)c3ccc(Br)o3)cc2s1	+	0.4	0.2	-4.2	i	0.0
COc1ccccc1N(C)S(=O)(=O)c1ccc(Cl)c(C(=O)NNC(=O)c2ccccc2O)c1	i	-2.2	-1.0	5.3	x	x
Cc1ccc(NC(=O)c2ccnc(C(C)(C)C)c2)cc1	i	4.9	4.7	-0.7	i	0.2
CCOc1ccc(NC(=S)N2c3ccccc3CC2C)cc1 (stereo not given)	i	-1.0	1.7	2.2	i	0.0
NC(c1ccccc1)c1csc(NC(=O)Nc2cccc(Cl)c2)n1 (stereo not given)	i	-5.8	-3.9	-8.9	x	x
COc1ccc2sc3c(=O)[nH]c4ccccc4c3c2c1	+	2.9	-8.6	8.0	i	0.0
CC(C)N1CCc2c(sc(NC(=O)c3nc4ccccc4s3)c2C(N)=O)C1	+	13.3	-3.2	0.6	i	1.3
O=C(ONC(=O)C1C2C=CC(C2)C1C(=O)NOC(=O)c1ccccc1)c1ccccc1 (stereo not given)	i	-5.0	2.9	1.2	i	0.0
Cc1cccc(-c2nnc(SCC#N)n2C)c1	i	-3.9	3.9	-1.0	x	x
CCCn1c(NC(=O)CCS(=O)(=O)c2ccc(C)cc2)nc2ccccc21	+	2.1	1.4	6.5	i	27.4*
Cc1ccccc1Cn1cc(CN2[C@H](CC(C)C)COc3cc(Br)ccc3S2(=O)=O)nn1	x	x	3.8	-1.8	x	x
Cc1ccc(S(=O)(=O)Nc2ccc(S(=O)(=O)Nc3ncccn3)cc2)cc1	i	-0.3	1.1	-8.2	i	0.0
O=C(Nc1cc(Br)ccc1O)c1cc(-c2ccco2)on1	i	14.6	-1.1	-0.7	i	0.5
CCC(C)Nc1nc2c(c(=O)[nH]c(=O)n2C)n1CCCc1ccccc1 (stereo not given)	i	-4.9	6.5	12.0	x	x
OC[C@@H]1CN(Cc2ccc(Cl)cc2)C[C@H](n2cnc3c(N4CCN(c5ccccc5)CC4)ncnc32)O1	i	-3.7	3.7	1.8	x	x
CCOc1ccc(NS(=O)(=O)c2ccc(NC(=S)NC(=O)CC(C)C)cc2)cc1	i	2.3	-10.8	1.7	i	1.6
